Only some compounds are listed: those with a hit (about 3.3% of all), similar ones and a draw of the others.
PI5P4Ka inh: PI5P4K alpha (human) kinase inhibition; PI5P4Kalpha enzyme, ADP-Glo luminescence, 60 min; active compounds read low; max response, %; P48426; 330,000 tested, 1.2% active; active = max response of -50% or lower; inconclusive = between -30% and -50%; inactive = -30% or higher; note: value at the top dose of about 77 µM
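Reactions run in 0.038 M HEPES pH 7.4, 0.28 mM EGTA, 0.1% CHAPS and 5% DMSO, with PI5P4Kalpha, substrate, compound and 5 microM ATP final, one hour at room temperature. Readout is ADP-Glo luminescence.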
WRN inhibitor: WRN helicase (human) inhibition | Q14191 | WRN helicase unwinding, fluorescent forked duplex, kinetic | Potency, µM (titrated, usually from 114 µM), for inactives: at the highest dose activity change, negative = inhibition, usual class: inhibitors | 360,000 tested, 0.46% active; note: potency is the fitted concentration of half-maximal effect; nearly all actives have a fitted effect of over 55% in size
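Kinetic red-fluorescence monitoring (525/598 nm) tracks WRN helicase activity after 100 nM fluorophore-quencher forked duplex and 2 mM ATP are added to 20 nM enzyme pretreated 15 min at room temperature with compound.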
USP2a inh: USP2a (human) protease inhibition; O75604; USP2 core, Ub-CHOP2 coupled fluorogenic reporter, 485/531; Potency, µM (titrated, usually from 38.3 µM), inactives show top-dose activity change, negative = inhibition, most hits filed as inhibitors; 330,000 tested, 0.01% active; AID 463254;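 note: potency is the fitted concentration of half-maximal effect; plate controls were DMSO wells for no effect and full inhibition by NEM control for full effect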
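Deubiquitinase activity read as fluorescence (485/531 nm) after Ub-CHOP2 cleavage activates the enterokinase reporter on its substrate; USP2 core 10nM, Ub-CHOP2 and substrate 25nM each, 30min compound preincubation then 60min RT; data normalized to NEM, curves fitted.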
PLK1 PBD inh: blocks phosphopeptide binding to human PLK1 polo-box domain | Potency, µM, for inactives: max response, negative = inhibition, usual class: inhibitors | Plk1 PBD binding of FITC phosphopeptide, fluorescence polarization | 360,000 tested, 2.8% active; note: potency is the fitted concentration of half-maximal effect; series mostly up to about 57 µM; nearly all actives have a fitted effect of over 65% in size
USP1-UAF1 inh: USP1/UAF1 (human) deubiquitinase inhibition; Potency, µM (titrated, usually from 57.1 µM), for inactives: at the top dose activity change, negative = inhibition, actives largely listed as inhibitors; 390,000 tested, 0.23% active; O94782; recombinant USP1/UAF1, Ub-Rhodamine cleavage fluorescence; AID 743255; note: potency is the fitted concentration of half-maximal effect; nearly all actives have a fitted effect of over 60% in size
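USP1/UAF1 complex at 1 nM was preincubated with compound for 15 min at room temperature, then Ub-Rho substrate (150nM final) was added. Fluorescence (480/540 nm) was read kinetically, 6 reads every 60 seconds.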
Active calls of the source: *; i = inactive; ? = inconclusive; nt = no result shown; [ ] = dose if it differs, or a comment. Unless noted, calls come from the whole dose curve; as a rule, active = well fitted curve in the direction sought with a large enough effect; inconclusive = small, poorly fitted or top-dose-only effect, or another doubt; inactive = no such curve, though single readings can be large; an effect the other way counts as inactive or inconclusive. Unless noted, % is set by controls: 0 for no effect and ±100 for the full control effect.

SMILES | PI5P4Ka inh | WRN inhibitor | USP2a inh | PLK1 PBD inh | USP1-UAF1 inh
COC(=O)c1ccccc1NC(=O)c1cc(C)nc2c1c(C)nn2-c1ccc(C)cc1 | nt | nt | nt | nt | -26%
Cc1cc(C)cc(NC(=O)c2ccc3c(O)c(S(=O)(=O)c4ccccc4)c(=O)[nH]c3c2)c1 | nt | nt | nt | nt | -4%
CC1(C)CC(=O)C(=Cc2cn(CCC#N)nc2-c2ccc(F)cc2)C(=O)C1 | -27 | -2% | 1% | 3.4µM* | -3%
Cn1c(=O)c2c(nc(NCCOc3ccc(C(C)(C)C)cc3)n2C)n(C)c1=O | -4 | -3% | 3% | -1% | -26%
Cn1c(C(=O)NCc2cccc(F)c2)cc2cc(S(=O)(=O)N3CCCCC3)ccc21 | nt | nt | nt | nt | -17%
COc1ccc2[nH]c(O)c(N=NC(=O)Cc3cccs3)c2c1 | -69* | -2%[11.6 µM] | -10% | -13% | -4%
COc1cc(NC(=O)Cn2c(=O)n(Cc3ccccc3Cl)c(=O)c3cc(OC)c(OC)cc32)cc(OC)c1 | nt | nt | nt | nt | -6%
COc1ccc(/C=C\c2onc(C)c2S(=O)(=O)N2CCC(C(=O)Nc3ccc(F)cc3F)CC2)cc1 | nt | nt | nt | nt | -14%
CCC(=O)Nc1ccc(SC#N)cc1C | nt | 1% | 3% | 13µM* | ?
c1ccc2c(c1)[nH]c1nc(SCCN3CCOCC3)nnc12 | ? | -24% | 0% | 27µM* | -4%
CC(C(=O)Nc1ccccc1C(=O)N1CCOCC1)N(c1ccccc1)S(C)(=O)=O (stereo not given) | -9 | 10% | 5% | 27µM* | -15%
CCC(=O)Nc1sc(C(=O)OC)c(C)c1C(=O)OC | nt | 3% | -1% | 30µM* | -17%
CCCCn1c(=O)[nH]c(=O)c2c1nc(CN1C(=O)c3ccccc3S1(=O)=O)n2CCC | -3 | 9% | 7% | -5% | -6%
CC(CNC(=O)CCc1cn(Cc2ccccc2Cl)c2ccccc12)c1ccccc1 (stereo not given) | nt | nt | nt | nt | -13%
CCOC(=O)C(NC(=O)c1ccccc1)=C(C)C | nt | -5%[57.1 µM] | -1% | -2% | -25%
Nc1ccc(NC(=O)c2ccc(C(=O)Nc3ccc(N)cc3)cc2)cc1 | -14 | -19% | 1% | 0% | ?
CCNc1ccccc(C(=O)/C=C/c2ccc3c(c2)OCO3)c1=O | -56* | 56µM* | 2% | 24µM* | -25%
COc1cccc(CNC(=O)c2cc(C)nc3c2c(C)nn3-c2ccc(C)cc2)c1 | nt | nt | nt | nt | -14%
O=C(CN1CCN(c2ccc(O)cc2)CC1)Nc1cc(S(=O)(=O)N2CCCCC2)ccc1Cl | ? | -7% | 2% | 1% | -15%
NC(=S)N/N=C/c1ccc(-c2ccc([N+](=O)[O-])cc2)o1 | -56* | -4% | 2% | 24µM* | -16%
Cc1ccc(-n2nnc3c(sc4nc(C)c(C)cc43)c2=O)cc1Cl | nt | nt | nt | nt | -9%
O=C(CCN1C(=O)/C(=C\c2ccccc2)SC1=S)NCCCN1CCOCC1 | 0 | 2% | -1% | -7% | 0%
O=C(NCc1ccc(F)cc1)c1cccc2c1C(=O)c1ccc(N3CCC(Cc4ccccc4)CC3)cc1S2(=O)=O | -2 | -6% | 2% | ? | i
CCc1ccc(NC(=O)N2CCN(c3nnc(C)c4c(C)n(-c5ccc(Cl)cc5)nc34)CC2)cc1 | nt | nt | nt | nt | -22%
COc1ccc(C(=O)N2CCCC(N3CCN(c4ccccc4F)CC3)C2)c(OC)n1 (stereo not given) | -7 | -3% | -1% | 30µM* | -9%
SMILES | PI5P4Ka inh | WRN inhibitor | USP2a inh | PLK1 PBD inh | USP1-UAF1 inh
Cc1nn(-c2ccccc2)c(Cl)c1/C=C1\SC(=S)N(CCCCCC(=O)O)C1=O | 2 | -23% | -5% | 24µM* | ?
CCc1ccc(NC(=O)[C@@H](NC(=O)[C@@H]2Cc3ccccc3CN2)C(C)CC)cc1 (stereo not given in full) | -2 | 2% | 1% | -9% | -4%
CCCSc1ncc(Cl)c(C(=O)Nc2ccc(S(=O)(=O)N3CCCCC3C)cc2)n1 (stereo not given) | nt | nt | nt | nt | -24%
CCOc1ccc(-n2nc3ccc(NC(=O)c4ccc(C)cc4C)cc3n2)cc1 | nt | nt | nt | nt | -21%
COc1cc(C2CC(=O)Nc3cc4c(cc32)OCCO4)cc(OC)c1O (stereo not given) | nt | nt | nt | nt | -18%
CCC1CN(C(=O)N2CCC(C(=O)NCc3cccc(C)c3)CC2)c2ccccc2O1 (stereo not given) | nt | nt | nt | nt | -29%
COc1ccc(N=C2C(=Nc3ccc(OC)cc3)N(c3ccc(OC)cc3)C(=S)N2C(=O)c2ccc(OC)cc2)cc1 | nt | 3% | 2% | -9% | -16%
CN(C)CCNc1ccc2ncn3c4ccc(O)cc4c(=O)c1c23 | 0 | ? | nt | 12µM* | ?
O=C(O)c1ccccc1N/N=C/c1cc(Br)cc(Br)c1O | ? | -34% | -4% | 21µM* | ?
O=C(O)c1cc(O)c2c(c1)[C@@H]([C@H]1c3cc(C(=O)O)cc(O)c3C(=O)c3c(O[C@@H]4O[C@H](CO)[C@@H](O)[C@H](O)[C@H]4O)cccc31)c1cccc(O[C@@H]3O[C@H](CO)[C@@H](O)[C@H](O)[C@H]3O)c1C2=O | -111* | 3.2µM* | 2µM* | 2.7µM* | ?
Cc1c(C(=O)OCC2CCCO2)[nH]c2c1C(=O)CC(c1ccco1)C2 (stereo not given) | -76* | 40µM* | -1% | ? | 18%
COc1nc(Nc2ccccc2F)nc(OC)n1 | 6 | -5% | 4% | -6% | -8%
CC1=NN(c2ccc(Cl)c(C(=O)O)c2)C(=O)/C1=C\c1ccc(-c2ccc(C(=O)O)cc2)o1 | -17 | ? | 1% | 8.4µM* | -13%
CCC(=O)N1CCc2cc(CNS(=O)(=O)c3cc(OC)ccc3OC)ccc21 | nt | nt | nt | nt | -9%
Cc1cc(C)cc(N=Cc2[nH]c3ccc(Br)c(Cl)c3c2O)c1 | -29 | -31% | 11% | 4% | -22%
COc1ccccc1NC(=O)c1cccc(S(=O)(=O)N2CCOCC2)c1 | 4 | -9% | 2% | -4% | -16%
Cc1nn(Cc2ccccc2)c2c1C(c1ccncc1)C(C#N)=C(N)O2 (stereo not given) | -9 | 1% | -1% | -29% | -8%
Cc1ccc(S(=O)(=O)/N=C/c2c(O)ccc3ccccc23)cc1 | 1 | -11% | 3% | 30µM* | 8%
N#Cc1cc([N+](=O)[O-])c(-n2nnc3ccccc32)c([N+](=O)[O-])c1 | nt | -19% | -1% | 11µM* | -21%
CN(C)S(=O)(=O)c1ccc(C(=O)NCC2CC2(Cl)Cl)cc1 (stereo not given) | -9 | 22% | 0% | 24µM* | -26%
O=S(=O)(Nc1ccc(-c2ccc(N3CCCC3)nn2)cc1)c1ccccc1Cl | nt | nt | nt | nt | -12%
O=C(Nc1ccc(Cl)cc1)Nc1cnccn1 | -3 | 11% | 1% | 30µM* | -14%
CCOc1ccc(C(=O)Nc2cccc(-c3nc4cccnc4s3)c2C)cc1OCC | nt | nt | nt | nt | 13%
COc1cc(/C=N/Nc2ccc(F)cc2F)cc(OC)c1O | 2 | -15% | 3% | 27µM* | -5%
Cc1ccc(NS(=O)(=O)c2ccc(NC(=O)c3ccc(-c4ccccc4)cc3)cc2)c(C)c1 | -15 | 13% | nt | 24µM* | 2%
CC(=O)N1CCN(C(=O)CC2OC(=O)c3ccccc32)CC1 (stereo not given) | -10 | -26%[57.1 µM] | 8% | 27µM* | -15%
CCOC(=O)N1CCN(CCC(=O)Nc2cccc(F)c2)CC1 | nt | nt | nt | nt | 2%

High-throughput results as filed in PubChem.
